An excerpt weighted towards active compounds, which were near 14% of everything screened.
Lassa entry inh – inhibitors of Lassa virus binding or cell entry | actives 1.2% (n = 300,000) | Lassa virus pseudotype entry inhibition, cell reporter | Potency, µM (top dose mostly 37.9 µM), without a hit: at the highest dose activity change, negative = inhibition, hits mostly inhibitors; calls by dose curve; tested in HEK293 cells; further: potency means the concentration at half of the fitted maximal effect; on the % scale 0 is the no-effect control and ±100 the full control effect; nearly all actives have a fitted effect of over 50% in size
HCMV inh – human cytomegalovirus inhibition | HFF cells, HCMV-luciferase reporter, 72 h; stronger effect = lower value | activity change, negative = inhibition, % at 57.5 µM | actives 4.5% (n = 410,000) | AID 1259415; in the data active means activity change below about -60%; inconclusive means no clear call, values can overlap the other calls; inactive means above about -39%; further: on the % scale 0 is the no-effect control and ±100 the full control effect
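Human foreskin fibroblasts infected with luciferase-reporter HCMV at MOI 1 PFU/cell, compounds at two doses. Luciferase measured 72 h post infection; normalized to buffer-only basal and Salinomycin (10uM) controls.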
MARV entry inh – blocks Marburg virus binding to or entry into cells; Marburg virus pseudotyped entry inhibition, cell reporter; actives 1.8% (n = 300,000); Potency, µM (highest dose often 37.8 µM), inactives show at the highest dose activity change, negative = inhibition, most hits filed as inhibitors; calls by dose curve; tested in HEK293 cells; further: potency means the concentration at half of the fitted maximal effect; on the % scale 0 is the no-effect control and ±100 the full control effect
HCV inh – blocks hepatitis C virus. Huh7.5.1 HCVcc-Cre infection, luciferase reporter, 44 h. Potency, µM (series often up to 41.8 µM), for the others: at the top dose activity change, negative = inhibition, hits mostly inhibitors. actives 3.4% (n = 340,000). AID 651820; further: potency means the concentration at half of the fitted maximal effect; on the % scale 0 is the no-effect control and ±100 the full control effect
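Antiviral activity was scored by luciferase reporter output from cells infected with HCVcc-Cre (~0.5 moi) in presence of compound, 44 h infection period, cells seeded 1,000/well 4 h prior.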
Pf growth 96h – inhibits malaria parasite growth, 96 h; P. falciparum luciferase reporter growth, 96 h; Potency, µM (series often up to 28.7 µM), for inactives: at the highest dose activity change, negative = inhibition, hits mostly inhibitors; actives 6.9% (n = 320,000); AID 504834; further: potency means the concentration at half of the fitted maximal effect; on the % scale 0 is the no-effect control and ±100 the full control effect
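Plates of compound plus infected erythrocytes (2% hematocrit, 0.05% parasitemia final) incubate 96 hours, 37 C, 5% CO2. Detection reagent added; reduced luminescence from the parasites' luciferase reporter flags inhibition.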
Pf growth 48h – P. falciparum growth inhibition at 48 hours (one generation); AID 504832; P. falciparum luciferase growth in erythrocytes, 48 h; actives 5.9% (n = 310,000); Potency, µM (series often up to 28.7 µM), without a hit: top-dose activity change, negative = inhibition, actives largely listed as inhibitors; further: potency means the concentration at half of the fitted maximal effect; on the % scale 0 is the no-effect control and ±100 the full control effect
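Luciferase-expressing parasites in RBCs, 2% Hct / 0.1% parasitemia final; RPMI 1640 + 0.5% Albumax; 37 C, 5% CO2, one generation; luminescence read-out, lower signal = inhibition.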
G2M arrest HeLa – causes HeLa cells to arrest in G2/M phase; actives 60% (n = 25); HeLa cell cycle G2/M arrest, Hoechst DNA content imaging; shares compounds with MARV entry inh; Potency, µM, actives largely listed as inhibitors
WI-38 cytotox – toxic to WI-38 fibroblasts in PNC inhibitor counter-screen; shares compounds with MARV entry inh; WI-38 normal lung fibroblasts, ATPLite luminescence ATP viability, 24 h; Potency, µM (top dose mostly 46.1 µM), inactives show at the highest dose activity change, negative = cytotoxicity, usual class: inhibitors; 120 tested, under 10 active
PNC assembly inh – confirmation of perinucleolar compartment assembly inhibitors; shares compounds with MARV entry inh; PC3M PTB-GFP, PNC prevalence imaging, 16 h; Potency, µM (titrated, usually from 46.1 µM), without a hit: at the top dose activity, negative = PNC inhibition, hits mostly inhibitors; actives 50% (n = 120); AID 2730
PC3M casp3-7 – PC3M caspase 3/7 activation by PNC inhibitor hits; activity change, positive = activation, % at 46.1 µM; PC3M-GFP caspase 3/7 activation, luminescence, 24 h; shares compounds with MARV entry inh; 120 tested, under 10 active
Active calls of the source: *; u = inconclusive; x = not tested or not shown; ! = a repeat was not active; [ ] = dose if it differs, or a comment. Unless noted, the call rests on the fitted dose curve; in most records, active means well fitted curve in the direction sought with a large enough effect; inconclusive means small, poorly fitted or top-dose-only effect, or another doubt; inactive means no such curve, though single readings can be large; an effect the other way counts as inactive or inconclusive.

SMILES	Lassa entry inh	HCMV inh	MARV entry inh	HCV inh	Pf growth 96h	Pf growth 48h	WI-38 cytotox	PNC assembly inh	PC3M casp3-7	others
CCc1nc(N)c(C#N)c(-c2cccnc2)c1C	10.0%	-4.0	3.2%	4.5%	x	19.7%	x	x	x
CCOc1ccccc1NC(=O)CCc1c(C)nn(-c2ccc(N3CCCCC3)nn2)c1C	u	-18.9	x	u	u	u	x	x	x
Cc1cc(SCC(=O)c2cc(C)n(C)c2C)nc2ccccc12	u	-20.6	u	-21.7%	u	53.3%	-10.5%	u	5.2
COc1ccc(-c2csc(NC(=O)c3ccc(OCC(=O)N4CCOCC4)c(OC)c3)n2)cc1	u	-23.7	u	u	u	-4.8%	1.9%	u	-7.9
Nc1nc(N)c2nc(-c3ccccc3)c(N)nc2n1	u	u	2.82µM*!	13.3%[8.37 µM]	3.79µM*	1.69µM*	x	x	x	G2M arrest HeLa=10*
O=C1C(Nc2ccccc2)=C/C(=N/S(=O)(=O)c2cccs2)c2ccccc21	u	x	4.11µM*	3.98µM*	0.522µM*	0.522µM*	28.2µM*	u	u
C#CCn1c(S(=O)(=O)Cc2ccc(F)cc2)nc(-c2ccccc2)c1-c1ccccc1	3.66µM*	-97.3*	0.92µM*	u	8.28µM*	u	-24.2%	7.94µM*	-3.4
COc1ccc(-c2cc(C#N)nc(N3CCN(C)CC3)n2)cc1	14.1%	-24.0	u	12.6µM*	u	-8.3%	21.6%	u	-7.7
COc1ccccc1CNC(=O)c1cnn2c(C)c(Cc3ccc(F)cc3)c(C)nc12	u	6.2	x	x	x	x	x	x	x
O=C(Cc1coc2ccc3ccccc3c12)Nc1nnc(C2CC2)s1	2.51µM*	-77.4*	u	u	u	3.5%	-7.2%	7.94µM*	1.1
Cc1ccc(-n2cc(-c3ccccc3)c3c(NN4CCOCC4)ncnc32)cc1	-8.7%	u	2.8%	-13.7%	175.6%	-25.7%	16.5%	-20.5%	-2.2
Cc1ccc(C(C)C)c(OCc2ccc(C(=O)N/N=C/c3ccc(O)cc3O)cc2)c1	u	-96.7*	6.31µM*	3.16µM*	u	2.62µM*	-6.7%	u	-1.9
Cc1cc(C(=O)N/N=C/c2cc(Br)cc(Br)c2OC(=O)c2ccccc2)n[nH]1	u	x	-9.7%	1.1%	21.0%	u	-11.9%	u	3.5
O=C(N/N=C/c1cc(Cl)cc([N+](=O)[O-])c1O)c1cccc(S(=O)(=O)N2CCOCC2)c1	-2.0%	-12.9	u	-29.1%[8.37 µM]	u	u	x	x	x
CCCCCOc1ccc(NC(=O)Cc2csc(C)n2)cc1	-0.3%[46.1 µM]	19.9	10.3%[46.1 µM]	x	x	x	x	x	x
C=CCNC(=S)NNc1nc2c(c(=O)[nH]1)C1(CCCC1)Cc1ccccc1-2	x	1.5	x	-5.0%	-12.0%	11.0%	x	x	x
Cc1cc(Nc2ccc(F)cc2)n2c(nc3ccccc32)c1C#N	0.7%[46.1 µM]	-24.6	0.8%[46.1 µM]	x	x	x	x	x	x
CCCCN(C(=O)Nc1ccc(Cl)cc1)C1CCN(C(C)=O)CC1	u	24.9	5.8%	18.9%	u	x	4.1%	-11.0%	-0.8
CC12CCC(C(=O)NC(c3ccccc3)c3ccccc3)(OC1=O)C2(C)C (stereo not given)	u	61.5	1.3%	13.2%	13.1µM*	x	-9.7%	15.0%	-1.1
Cc1cccc(-n2c(SCC(=O)Nc3ncc(Cl)cc3Cl)nc3ccccc32)c1	0.82µM*	-99.3*	1.16µM*	11.2µM*	4.65µM*	u	-15.0%	5.01µM*	-3.9
CCCCNc1c(-c2ccc(F)cc2)nc2nc(C)cc(C)n12	x	20.8	x	x	x	x	x	x	x
CC(C)Cn1c(SCC(=O)NC2CC2)nc2ccccc21	x	38.0	x	x	x	x	x	x	x
Cc1cccc(/C=C(\c2nc3ccccc3[nH]2)S(=O)(=O)c2ccccc2)c1	u	-98.3*	12.6µM*	11.2µM*	u	3.7µM*	u	22.4µM*	-9.8
O=C(c1ccc(S(=O)(=O)N2CCCCC2)cc1)N1CCN=C1SCc1cccnc1	x	-26.7	-2.0%	-0.4%	2.1%	x	x	x	x
COc1ccc(C=CC(=O)c2c(N)n(C)c(=O)n(C)c2=O)cc1	x	54.4	x	x	x	x	x	x	x
SMILES	Lassa entry inh	HCMV inh	MARV entry inh	HCV inh	Pf growth 96h	Pf growth 48h	WI-38 cytotox	PNC assembly inh	PC3M casp3-7	others
Cc1cc(=O)oc2c3c(cc(OCC(=O)NCC(=O)N[C@H](C(=O)O)C(C)C)c12)OC(C)(C)CC3	x	22.4	x	-1.2%	1.0%	-4.3%	x	x	x
O=C(NC(Cc1c[nH]c2ccccc12)C(=O)Nc1ccc(OC(F)(F)F)cc1)c1cccs1 (stereo not given)	2.06µM*	-97.0*	2.59µM*	u	u	-11.8%	-10.1%	7.08µM*	-2.7
O=C(O)CCC(=O)Nc1ccc2c(c1)Cc1cc(NC(=O)CCC(=O)O)ccc1-2	x	-4.1	x	2.8%	63.3%	-11.0%	x	x	x
COc1cc(C(=O)Oc2ccccc2/C=N/NC(=O)c2ccc(Cl)cc2)cc(OC)c1OC	11.2µM*	-99.3*	11.6µM*	2.82µM*	5.7%	13.1µM*	u	u	-3.0
CCOCCc1nn2c(=O)cc(COC(=O)C3CCCCC3)nc2s1	-8.8%[46.1 µM]	-2.9	x	x	x	x	x	x	x
CC(C)c1ccc(S(=O)(=O)/N=C2/C=C(Sc3ncn[nH]3)C(=O)c3ccccc32)cc1	u	x	u	2.51µM*	u	1.31µM*	-4.3%	u	-4.2
O[C@@H]1C[C@H](c2ccc(Cl)cc2)N(Cc2cccs2)C[C@H]1n1cc(-c2ccc(F)cc2)nn1	x	-12.8	x	x	x	x	x	x	x
COc1ccc(S(=O)(=O)Nc2ccc(CC#N)cc2)cc1	6.7%	-20.8	-28.1%[46.1 µM]	2.2%	245.3%	-11.4%	x	x	x
Cc1ccc(NC2=C/C(=N/S(=O)(=O)c3cccs3)c3ccccc3C2=O)cc1	4.11µM*	-102.0*	4.61µM*	u	3.9%	u	31.6µM*	25.1µM*	u
COc1ccccc1/C=C(/NC(=O)c1ccccc1)C(=O)NCCN1CCOCC1	8.6%[46.1 µM]	-19.4	-0.5%[46.1 µM]	14.0%	2.8%	-27.8%	x	x	x
CC(=O)Nc1ccc(S(=O)(=O)Oc2ccc3c(c2)C(C)=CC(C)(C)N3)cc1	0.82µM*	x	u	u	-2.1%	-10.7%	-10.0%	5.01µM*	-5.0

Bioassay records deposited in PubChem by National Center for Advancing Translational Sciences (NCATS).
